# Among all 310,000 compounds or so, about 14,000 (4.5%) showed an effect of 50% or more. The effect is printed as a negative number. The sample as a whole holds a higher share of strong results than the screen did.
# Target: human ether-à-go-go-related gene (hERG) potassium channel (human, UniProt Q12809)
# Assay: primary screen, population patch clamp on CHO cells stably expressing hERG; higher = less effect of the substance
# 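Further: peak tail current of the secondary pulse compared with the same well before compound.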
# Sequence of human ether-à-go-go-related gene (hERG) potassium channel (Q12809 whole entry, looked up): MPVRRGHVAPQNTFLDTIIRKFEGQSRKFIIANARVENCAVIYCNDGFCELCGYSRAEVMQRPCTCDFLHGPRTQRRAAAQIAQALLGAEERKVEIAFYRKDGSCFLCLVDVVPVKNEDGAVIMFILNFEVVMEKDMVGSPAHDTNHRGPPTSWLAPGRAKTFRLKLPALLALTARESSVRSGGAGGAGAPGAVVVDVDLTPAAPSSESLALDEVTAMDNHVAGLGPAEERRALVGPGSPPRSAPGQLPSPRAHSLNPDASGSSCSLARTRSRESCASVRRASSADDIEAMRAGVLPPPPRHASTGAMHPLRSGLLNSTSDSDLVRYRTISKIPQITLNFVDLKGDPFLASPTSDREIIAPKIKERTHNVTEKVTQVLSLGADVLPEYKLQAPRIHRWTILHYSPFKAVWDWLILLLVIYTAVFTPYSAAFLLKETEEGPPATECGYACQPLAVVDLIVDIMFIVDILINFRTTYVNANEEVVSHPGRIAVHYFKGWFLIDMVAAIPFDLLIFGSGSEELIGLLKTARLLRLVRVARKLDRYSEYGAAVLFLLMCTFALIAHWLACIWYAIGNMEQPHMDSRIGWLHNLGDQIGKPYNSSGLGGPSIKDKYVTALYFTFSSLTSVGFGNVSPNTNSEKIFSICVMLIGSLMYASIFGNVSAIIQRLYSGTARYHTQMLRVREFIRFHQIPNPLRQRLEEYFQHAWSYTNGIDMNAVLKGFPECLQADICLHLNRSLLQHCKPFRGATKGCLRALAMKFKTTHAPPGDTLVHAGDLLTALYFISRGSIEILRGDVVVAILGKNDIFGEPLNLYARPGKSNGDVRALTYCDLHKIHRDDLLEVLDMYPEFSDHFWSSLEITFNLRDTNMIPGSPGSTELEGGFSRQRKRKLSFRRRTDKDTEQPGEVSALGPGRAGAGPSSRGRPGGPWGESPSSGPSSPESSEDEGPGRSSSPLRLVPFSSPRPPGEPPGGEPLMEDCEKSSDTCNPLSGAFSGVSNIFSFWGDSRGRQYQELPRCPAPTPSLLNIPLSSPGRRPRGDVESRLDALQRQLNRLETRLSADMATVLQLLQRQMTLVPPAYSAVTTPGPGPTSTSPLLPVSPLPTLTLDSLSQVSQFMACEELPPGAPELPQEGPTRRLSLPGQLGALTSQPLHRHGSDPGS
row,Structure (SMILES),"hERG current change (%, negative = inhibition) at 10uM"
1,O=C(C[n+]1ccc2ccccc2c1)c1ccccc1.[Br-],-22.5%
2,CCOC(=O)C1CCN(C(=O)Nc2ccc3c(c2)nc(C)n3C)CC1,0.694%
3,Cc1ccc(Nc2nc(N)nc(CN3CCN(c4ccccc4F)CC3)n2)cc1,-67.4%
4,O=C(CN1CCCCC1)N/N=C/c1ccc(Cl)cc1,-66.9%
5,COc1cc2c(cc1OC)-c1c3c(cc4c1[C@@H](C2)N(C)CC4)OCO3,-31.7%
6,COC(=O)c1[nH]c2ccccc2c1NC(=O)CN1CCN(c2cccc(Cl)c2)CC1,6.84%
7,CCn1c(COc2ccc(=O)n(-c3ccccc3)n2)n[nH]c1=S,23.3%
8,Cc1cc(=O)[nH]c(/N=C(\N)Nc2ccc(SC(F)F)cc2)n1,-15.8%
9,O=C(C[n+]1ccc(C(=O)N/N=C/c2ccc(O)cc2)cc1)c1ccccc1.[Br-],-6.07%
10,CCc1ccccc1NC(=O)CN1CCN(C(=O)CNC(=O)Cc2cccc3ccccc23)CC1,-59.6%
11,O=C(NCC1CC1)[C@@H]1C[C@H]1[C@@H](NP(=O)(c1ccccc1)c1ccccc1)c1ccccc1,-13.9%
12,O=C(CCc1nc(-c2ccccc2Cl)no1)NC1CCCCC1,10.6%
13,C/C(=C/c1ccccc1)C(=O)N1CCN(c2ccc(F)cc2)CC1,-42.2%
14,CCOC(=O)C1CCN(C(C)C(=O)c2c[nH]c3ccccc23)CC1 (stereo not drawn),-42.2%
15,Cn1c(=O)cc(OCC(=O)N2CCCc3ccccc32)c2ccccc21,-3.03%
16,COc1ccc(N2CCN(Cc3nnc(-c4ccccc4)o3)CC2)cc1,-0.362%
17,CC1CCN(CC(=O)Nc2ccc(N3CCCCCC3)cc2)CC1.O=C(O)C(=O)O,-14.1%
18,Cc1nc(N2CCN(C(=O)COc3ccccc3)CC2)c2c(C)c(C)sc2n1.Cl,-69.3%
19,COC(=O)Cn1c(=NC(=O)c2ccc(Cl)s2)sc2cc(F)ccc21,20%
20,CC1CC(Nc2ccccc2N)=CC(=O)O1 (stereo not drawn),11.7%
21,N/C(Cc1ccc([N+](=O)[O-])cc1)=N\OC(=O)c1ccc([N+](=O)[O-])cc1,-57.6%
22,Cc1ccc(-n2c(SCC(N)=O)nnc2-c2ccccn2)cc1C,8.79%
23,C[C@@H]1CC[C@H]2[C@@H](C)C(=O)O[C@@H]3O[C@@]4(C)CC[C@@H]1[C@]32OO4,0.204%
24,CCn1c(SCC(=O)Nc2sc3c(c2C#N)CCCC3)nnc1-c1ccncc1,-63.5%

row,Structure (SMILES),"hERG current change (%, negative = inhibition) at 10uM"
1,COc1ccc(-c2nnc(Nc3ccc(OC)c(C(=O)N4CCCCC4)c3)c3ccccc23)cc1,-39.3%
2,O=c1[nH]c2ccccc2nc1C(Cl)c1ccccc1 (stereo not drawn),2.52%
3,COc1ccc(CCC(=O)c2ccc(OC)cc2)cc1,-1.41%
4,CCOC(=O)CNC(=S)N(CCCN1CCCCCC1)Cc1cccs1,-65.8%
5,Cc1ccc(CSc2ccc(S(=O)(=O)N3CCOCC3)cn2)cc1,-10.2%
6,COc1ccc(OC)c(N(CC(=O)Nc2cccnc2)S(=O)(=O)c2ccc(OC)c(OC)c2)c1,-17.9%
7,CC1(C)c2cc(O)ccc2OC1N1CCOCC1 (stereo not drawn),13.6%
8,Cc1cccc(NC(=O)CCN2CCN(C/C=C/c3ccccc3)CC2)c1.Cl,-74%
9,CC(=O)OCC(=O)NCCCOc1cccc(CN2CCCCC2)c1.Cl,-2.29%
10,CC(C)C(c1nnnn1Cc1ccccc1)N1CCN(Cc2ccc3c(c2)OCO3)CC1 (stereo not drawn),-52%
11,Cn1c(CN2CCCC2)nc2cc(NC(=O)COc3ccccc3)ccc21,-34.1%
12,Cc1c(Cl)cccc1-c1ccc(C(=O)N2CCN(c3ccc([N+](=O)[O-])cc3)CC2)o1,-14%
13,COc1cc2c(cc1OC)CN(Cc1cc(OC)c(O)c(OC)c1)CC2,-14%
14,CC#CCN1c2ccccc2[C@]23C[C@@H](C(=O)OC)N(C(=O)c4ccco4)C2=NC(C(=O)OC)=C(C(=O)OC)[C@H]13,-2.03%
15,CCn1c(COc2ccccc2)nnc1SCC(=O)Nc1ccc2c(c1)OCCO2,-6.9%
16,Cc1cccnc1NC(=O)c1ccc(S(=O)(=O)N2CCC(C)CC2)cc1,-12.3%
17,CN(C)c1ccc(P(=O)(OC2CCCCC2)C(O)c2ccncc2)cc1 (stereo not drawn),11.2%
18,COc1ccccc1C(=O)NC(CCSC)C(=O)N1CCN(C/C=C/c2ccccc2)CC1 (stereo not drawn),-109%
19,Cc1ccc(S(=O)(=O)NC2CC3CCC2C3)cc1 (stereo not drawn),-1.07%
20,Cc1cccc(NC(=S)N2CCN(S(=O)(=O)c3ccc(F)cc3)CC2)c1,16.7%
21,CC(=O)Oc1ccc2c(=O)oc(-c3ccc([N+](=O)[O-])cc3)nc2c1,1.56%
22,CCOCCCN(C)C1CCN(C(=O)c2oc3ccccc3c2NC(=O)COc2ccc(F)cc2)CC1,-80.1%
23,CN(C)C(CNC(=O)/C=C/c1cccc(Cl)c1)c1ccccc1 (stereo not drawn),-19.2%
24,COc1cccc(NC(=O)C(c2ccccc2)N2CCN(CC(=O)N3CCOCC3)CC2)c1 (stereo not drawn),-36.8%

row,Structure (SMILES),"hERG current change (%, negative = inhibition) at 10uM"
1,Cc1ccc(CN2CC(C(=O)Nc3cccc(S(=O)(=O)N4CCCCC4)c3)CC2=O)cc1 (stereo not drawn),6.85%
2,c1cnc(Sc2ccc3nnnn3n2)nc1,-56.4%
3,CN1C(=O)C(=Cc2ccc(N3CCCCCC3)cc2)C(=O)N(C)C1=O,13.1%
4,Cc1cc(C(=O)CSc2nnc(-c3ccc(Cl)cc3)n2C)c(C)n1CC1CCCO1 (stereo not drawn),8.08%
5,CN1CCN(Cc2nc(Cc3cccc(F)c3)no2)CC1c1ccccc1 (stereo not drawn),-18.2%
6,CCn1c(SCC(=O)Nc2cc(C)on2)nc2c(c1=O)SC(C)C2 (stereo not drawn),-4.2%
7,Oc1ccccc1/C=N/Nc1nccnc1Cl,-0.0796%
8,COc1ccccc1C(=O)O/N=C(\c1ccccc1)c1ccncc1,-14.4%
9,COc1ccc(S(=O)(=O)NC(C)CCc2ccccc2)cc1 (stereo not drawn),-3.49%
10,O=C(NCc1cccc(Cl)c1)c1ccc2c(c1)OCO2,0.973%
11,COCCCN1C(=O)C(=O)/C(=C(/O)c2ccccc2)C1c1ccc(N(C)C)cc1 (stereo not drawn),12.8%
12,Cc1ccc(Cl)c(NC(=S)N(CCCN2CCOCC2)Cc2ccco2)c1,-35.3%
13,CN1CCN(CC(=O)NN(Cc2ccccc2)c2ccccc2)CC1.O=C(O)C(=O)O,-14.2%
14,CCCC(=O)C1=C(O)C(C(=O)OC)C(C)(C)CC1=NC(C)C (stereo not drawn),15.1%
15,CCCn1c(-c2ccc[nH]c2=O)nc2ccccc21,15.6%
16,C=CCCC(=O)NC1CC(C)(C)Cc2c1cnn2-c1ccc(OC)cc1 (stereo not drawn),-46%
17,CC(=O)c1c(N2CCOCC2)nc(=S)n(-c2ccc([N+](=O)[O-])cc2)c1C,-46.2%
18,Cc1cc(N2CCN(C(=O)c3ccco3)CC2)n2nc(C)nc2n1,-44%
19,c1cc2c3c(cccc3c1)C(N1CCCCCC1)=N2,-67%
20,CCNc1nc(CSc2ccccc2)nc2sc(C)c(C)c12,1.64%
21,COc1ccc(-n2cc(CNCCc3cnc[nH]3)c(-c3cccc(F)c3)n2)cc1,-28.9%
22,O=C1CC(c2ccccc2)CN1C(=O)c1cncc(Br)c1 (stereo not drawn),5.75%
23,Clc1ccc(Cl)c(OCCCCN2CCNCC2)c1.O=C(O)C(=O)O,-17.4%
24,Cl.O=C(NC(=S)NC1CCN(Cc2ccccc2)CC1)c1ccc(F)cc1,-72.3%

row,Structure (SMILES),"hERG current change (%, negative = inhibition) at 10uM"
1,CCOc1cc(CNc2ncn[nH]2)ccc1OCC(=O)NC(C)(C)C,5.22%
2,CC(C)[C@H](NC(=O)NC1CCCc2ccccc21)C(=O)O (stereo partly drawn),-68.2%
3,Cc1ccc(C(C(=O)NC2CCCC2)N(C(=O)CNC(=O)c2cccs2)c2cccnc2)o1 (stereo not drawn),-11.1%
4,O=C(C[n+]1cc(Br)cc2ccccc21)c1ccccc1.[Br-],-21.7%
5,CCOC(=O)C(CCCCOc1ccc([N+](=O)[O-])cc1)C(=O)OCC,-54.8%
6,COc1ccc(CNC(=O)CSc2nnc(C)c(=O)[nH]2)cc1,18.2%
7,CSCCCN1CC[C@@H](N2CCN(c3ccccc3F)CC2)[C@H](O)C1,-36.8%
8,O=C(CCCn1c(=O)[nH]c2cc(Cl)ccc2c1=O)NCCN1CCN(c2ccccc2)CC1,-48.4%
9,COC(=O)c1ccc(N2C(=O)C3CC(C)=C(C)CC3C2=O)cc1 (stereo not drawn),3.73%
10,COc1cccc(/C=N/NC(=O)c2nc(-c3ccccc3)cc(-c3ccccc3)n2)c1O,-9.46%
11,COCCCNCCCCOc1ccc(Br)cc1Cl.O=C(O)C(=O)O,-67.1%
12,O=C(CSc1nc2[nH]ncc2c(=O)n1-c1ccc(Cl)c(Cl)c1)NCc1ccccc1Cl,-11.4%
13,Cc1ccc(C)c(NC(=O)C2CCCN2C(=O)OC(C)(C)C)c1 (stereo not drawn),1.04%
14,Cc1ccc(OCCC(=O)OCC(=O)c2c(N)n(CC(C)C)c(=O)n(C)c2=O)cc1,-71.9%
15,CCc1sc(C(=O)N2CCN(CC(=O)Nc3cccc(F)c3)CC2)cc1C,-65%
16,CN1C(=O)OC(C)(C)C1=O,-2.78%
17,COc1ccccc1CN1C[C@@H]2C[C@@H](c3ccccc3C)N3CCC[C@@]23C1=O,17.4%
18,CCOC(=O)CC(N)c1cccc([N+](=O)[O-])c1.Cl (stereo not drawn),2.9%
19,Cc1cc(C)nc(/N=C(\N)Nc2ccc(S(N)(=O)=O)cc2)n1,14.9%
20,COC(=O)c1ccccc1OCCCOc1ccc(C=O)cc1OC,-4.02%
21,Cc1cccc(C)c1NC(=O)CN1C(=O)COc2ccccc21,10.5%

# From article PMC4336329 (PLoS ONE, 2015)
